Source: PubChem BioAssay AID540353 (National Center for Advancing Translational Sciences (NCATS), 2011)
This is one part of the list. Results filed as inconclusive are left out. Active and inactive are the calls of the source. Calls follow the shape of the dose curve; as a rule, active = well fitted inhibition curve with a large enough effect; inconclusive = small, poorly fitted or top-dose-only effect; inactive = no such curve, though single readings can be large or run the other way.

assay: qHTS for Inhibitos of Bacillus subtilis Sfp phosphopantetheinyl transferase (PPTase): Chemistry Optimization Followup in B. Subtilis HM489; conditions: B. subtilis HM489 (acpS-) growth, BacTiter-Glo, 5 h; series mostly up to 114 µM; activity change, negative = inhibition: at the top concentration
Text: Phosphopantetheinyl transfer is a process essential to cellular viability and maintenance. Cellular permeable and stable compounds acting as PPTase inhibitors are anticipated to be antimicrobial agents in organisms with complimenting genotypes. […] This experiment evaluated a series of test compounds for antimicrobial activity with B. subtilis HM489 (genotype: acpS- and sfp+), a strain that contains a targeted lesion in the acpS locus and thus requires a functional Sfp gene product for viability. [Mootz HD, 2001] This strain is expected to be sensitized to cell-permeable Sfp inhibitors. NIH Chemical Genomics Center [NCGC] NIH Molecular Libraries Probe Centers Network [MLPCN] MLPCN Grant: MH083266-01 Assay Submitter (PI): Michael Burkart, University of California, San Diego
Innoculum preparation. Bacillus subtilis HM489 is maintained on lysogeny broth (LB) solidified by the addition of 1.5% w/v agar. Single colonies were used to LB medium (2 mL) and shaken overnight at 30 masculineC. In the morning, this culture (100 uL) was used to seed a fresh LB medium (10 mL) and was shaken at 30 masculineC until the culture OD600 reached 0.5. This culture was diluted 1:100 in fresh LB medium to provide the inoculum below. Bacterial susceptibility. LB medium (2 uL) is dispensed into wells of a sterile white 1536-well plate. Test compounds (23 nL) prepared as serial dilutions in DMSO are added to the plate by pintool transfer. Innoculum (2 uL) is added; the plates are covered with a vented Kalypsys assay lid and incubated at 30 masculineC. After 5 hrs, Bac-Titer Glo (4 uL; Promega Corp, Madison, WI) is added to the plates. They are incubated 10 minutes at room temperature and then the luminescence detected in a ViewLux multimodal plate reader.

Structure (SMILES) | activity change, negative = inhibition | Potency
Cc1cc(C)nc(NC(=S)N2CCN(c3ccc4nonc4c3)CC2)c1 | 47.3% (inactive) | 
Cc1cc(C)nc(NC(=S)N2CCN(c3ccc(Cl)cc3F)CC2)c1 |  | 23.5 µM (active)
Cc1cc(C)nc(NC(=S)N2CCN(c3ccc(Cl)cc3C(F)(F)F)CC2)c1 |  | 10.5 µM (active)
COc1cccc(NC(=S)N2CCN(c3ccccc3C(F)(F)F)CC2)n1 |  | 23.5 µM (active)
COc1cccc(NC(=S)N2CCN(c3ccc(Cl)cc3Cl)CC2)n1 | -5.93% (inactive) | 
FC(F)(F)c1cccc(N2CCN(C(=S)Nc3ccncc3)CC2)c1 |  | 59.1 µM (active)
Cc1ccc(N2CCN(C(=S)Nc3cc(C)ccn3)CC2)cc1 |  | 33.2 µM (active)
Cc1cc(C)nc(NC(=S)N2CCN(c3cccc(C(F)(F)F)c3)CC2)c1 |  | 33.2 µM (active)
COc1ccnc(NC(=S)N2CCN(c3ncc(C(F)(F)F)cc3Cl)CC2)c1 |  | 11.8 µM (active)
